Data published in PubChem BioAssay.

Experiment: forskolin-driven CRE-LacZ activity in PC12 – cell-based, CRE-LacZ reporter, forskolin-stimulated, primary screen (AID 1146);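 further: PC12 cells with 6xCRE LacZ reporter stimulated by forskolin 10 µM; beta-galactosidase reporter signal reflecting CREB driven transcription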
Details: luminescence, 4.5 h, higher = more signal, called active from +8 up or from −8 down

z-score, inactive:
COC(=O)[C@@]1(Cc2ccc(OC)cc2)[C@H]2c3cc(C(=O)N4CCCC4)n(CCc4ccc(O)c(O)c4)c3C[C@H]2CN1C(=O)c1ccccc1 0.706
CC(CO)N1C(=O)[C@@H]2C3C(=O)OCCC/C=C\[C@H]3OC23C=CCN(CCN2CCOCC2)C(=O)[C@@H]13 (some centres not stated) -0.183
CC1CC/C=C\[C@H]2OC34C=CCN(Cn5nnc6ccccc65)C(=O)[C@H]3N(CCCCCO)C(=O)[C@@H]4C2C(=O)O1 (some centres not stated) -0.567
COC(=O)C(CC#Cc1ccc2c(c1)[C@]1(C(=O)N2)[C@H](c2ccccc2OCCO)N2[C@H](c3ccccc3)[C@H](c3ccccc3)OC(=O)[C@H]2[C@@H]1C(N)=O)C(=O)OC 1.02
COC(=O)[C@@]1(Cc2ccc(OC)cc2)[C@H]2c3cc(C(=O)N4CCCC4)n(CCSCCO)c3C[C@H]2CN1C(=O)c1ccccc1 1.82
C=CC[C@@]1(C(=O)N2CCCCC2)N=C(c2ccc(OCCCO)cc2)O[C@@H]1c1ccccc1CN=[N+]=[N-] 0.51
CCOC(=O)C1=C[C@@H](C(C)C)N(S(=O)(=O)c2ccc(C)cc2)[C@H]1c1ccccc1F -0.0445
NC(=O)[C@@]1(Cc2ccccc2)N=C(c2ccc(OCCCO)cc2)O[C@H]1c1ccccc1 -0.382
COc1cc2c(cc1O)C(c1cccs1)N(Cc1ccc([N+](=O)[O-])o1)CC2 (configuration not stated) -0.543
COCCCNC(=O)[C@@]1(Sc2ccc(C)cc2)CC(=O)N(Cc2ccccc2Cl)[C@@H]1c1ccc(CO)cc1 1.09
O=C1N(CCS(=O)(=O)c2ccccc2)c2ccccc2[C@@H]2OC(c3ccc(OCCCO)cc3)=N[C@]12Cc1ccccc1 -1.77
[N-]=[N+]=Nc1ccccc1C[C@]1(C(=O)N2CCCCC2)COC(c2ccc(OCCCO)cc2)=N1 -0.57
COc1ccc(CCNC(=O)[C@@]2(c3ccc([N+](=O)[O-])cc3)CC(=O)N(CC34CC5CC(CC(C5)C3)C4)[C@@H]2c2ccc(CO)cc2I)cc1 -0.107
NCCCCCNC(=O)[C@H]1C[C@H]2C(=O)N3CCC[C@H]3C(=O)N2[C@H]1c1ccc(O)cc1 0.165
COCCCNC(=O)[C@@]1(CCS(=O)(=O)c2ccccc2)N=C(c2ccc(OCCCO)cc2)O[C@H]1c1ccccc1N=[N+]=[N-] -1.15
COc1ccc([Si](C)(C)[C@@H]2[C@@H](CCn3cc(CCO)nn3)O[C@]3(C(=O)N(Cc4cccc(N5C(=O)c6cccc7cccc5c67)c4)c4ccccc43)[C@H]2C)cc1 -1.45
O=C1OCCC/C=C\[C@H]2OC34C=CCN(c5ccc6ccccc6c5)C(=O)[C@H]3N(CCCCCO)C(=O)[C@@H]4C12 (some centres not stated) 0.106
CN1C(=O)C2C=CC(C(O)c3ccccc3)N(N3CCCCC3)C2C1=O (configuration not stated) 0.584
C=C(C(=O)CC[C@H](OC(C)=O)c1ccccc1OCCO)C(C)C -0.422
C=C(CCCC)C(=O)CC[C@@H](OC(C)=O)c1ccc(CO)o1 0.516
CC(C)(C)OC(=O)CC[C@]1(C(=O)NCCN2CCOCC2)COC(c2ccc(OCCCO)cc2)=N1 -0.168
C=CCOC(=O)[C@H]1[C@@H]2C(=O)O[C@@H](c3ccccc3)[C@@H](c3ccccc3)N2[C@@H](c2ccc(OCCOC(=O)[C@H]3C[C@H]4C(=O)N[C@@H](CCCCN(C)C)C(=O)N4[C@H]3c3cccc(OCCO)c3)cc2)[C@]12C(=O)Nc1ccc(I)cc12 0.892
[N-]=[N+]=Nc1ccccc1C[C@]1(C(=O)NCc2ccccc2)N=C(c2ccc(OCCCO)cc2)O[C@H]1c1ccccc1N=[N+]=[N-] -0.741
CCOC(=O)C1=CC[C@@H](c2ccccc2)N(S(=O)(=O)c2ccc(C)cc2)[C@H]1c1ccc(CC)cc1 0.0268
COCC(=C=CC[C@H](O)c1ccccc1OCCO)CCO 1.01
COc1ccc(C(=O)Nc2ccc(CN3C(=O)[C@]4(O[C@H](CC(=O)N5CCC[C@H]5CO)[C@@H]([Si](C)(C)c5ccc(OC)cc5)[C@@H]4C)c4ccccc43)cc2)cc1 0.124
C=C(C)[C@@H]1CC=C(C(O)C2C=CC3C(=O)NC(=O)C3N2Nc2ccc(Cl)cc2Cl)CC1 (some centres not stated) -0.113
